Results as given in PubChem BioAssay AID1159580 (chemical genetic matrix, 2015).
Screen size: about 5,500 compounds; about 2,000 (36%) were called active. About 18% were inconclusive and are not listed. Cut-off read from the data, not from the text of the source: active = normalized growth mostly below about 0.91 (no sharp cut-off); inconclusive = no clear call, values can overlap the other calls; inactive = mostly above about 0.92. This is one part of the list.

Assay: chemical genetic growth profiling, strain panel (AID 1159580);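 note: tested at 20 µM; growth read once vehicle control cultures reached saturation at 30 °C; 1 = growth at the plate median or of vehicle wells; lower values mean less growth of the strain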
Conditions: growth OD

Measured: normalized growth

CNC(C)C(O)c1ccccc1 (centres undefined)
inactive: S. cerevisiae deletion strains, locus YJR043C, strain POL32, hits give low values 0.999 | S. cerevisiae deletion strains, locus YJR066W, strain TOR1, hits give low values 0.987 | S. cerevisiae deletion strains, locus YKL009W, strain mrt4, hits give low values 1.01 | S. cerevisiae deletion strains, locus YKL068W, hits give low values 1.01 | S. cerevisiae deletion strains, locus YKL085W, strain MDH1 (second series), hits give low values 1 | S. cerevisiae deletion strains, locus YKL085W, strain MDH1, hits give low values 1 | S. cerevisiae deletion strains, locus YKL160W, strain elf1, hits give low values 1.02 | S. cerevisiae deletion strains, locus YKL190W, strain CNB1, hits give low values 1.01 | S. cerevisiae deletion strains, locus YKR001C, strain vps1, hits give low values 1.03 | S. cerevisiae deletion strains, locus YKR026C, strain gcn3, hits give low values 1.01 | S. cerevisiae deletion strains, locus YKR091W, strain srl3, hits give low values 1.01 | S. cerevisiae deletion strains, locus YLL001W, strain dnm1, hits give low values 1.03 | S. cerevisiae deletion strains, locus YLL026W, hits give low values 1.01 | S. cerevisiae deletion strains, locus YLL041C, strain sdh2, hits give low values 1.01 | S. cerevisiae deletion strains, locus YLR027C, strain aat2, hits give low values 1.02 | S. cerevisiae deletion strains, locus YLR039C, strain RIC1, hits give low values 0.995 | S. cerevisiae deletion strains, locus YLR058C, strain SHM2, hits give low values 1 | S. cerevisiae deletion strains, locus YLR102C, strain apc9, hits give low values 1.02 | S. cerevisiae deletion strains, locus YLR113W, strain HOG1, hits give low values 0.963 | S. cerevisiae deletion strains, locus YLR221C, strain rsa3, hits give low values 1.01 | S. cerevisiae deletion strains, locus YLR258W, strain gsy2, hits give low values 1.01 | S. cerevisiae deletion strains, locus YLR262C, strain YPT6 (second series), hits give low values 1.01 | S. cerevisiae deletion strains, locus YLR262C, strain YPT6, hits give low values 1.03 | S. cerevisiae deletion strains, locus YLR268W, strain sec22, hits give low values 1.02 | S. cerevisiae deletion strains, locus YLR320W, strain mms22, hits give low values 1.02 | S. cerevisiae deletion strains, locus YLR330W, strain CHS5, hits give low values 1 | S. cerevisiae deletion strains, locus YLR342W, strain FKS1 (second series), hits give low values 1 | S. cerevisiae deletion strains, locus YLR342W, strain FKS1, hits give low values 1.02 | S. cerevisiae deletion strains, locus YLR357W, strain rsc2, hits give low values 1.05 | S. cerevisiae deletion strains, locus YLR370C, strain arc18, hits give low values 1.01 | S. cerevisiae deletion strains, locus YLR371W, strain rom2, hits give low values 1.02 | S. cerevisiae deletion strains, locus YLR384C, strain iki3, hits give low values 1.02 | S. cerevisiae deletion strains, locus YLR418C, strain cdc73, hits give low values 1.04 | S. cerevisiae deletion strains, locus YML016C, strain PPZ1, hits give low values 1.01 | S. cerevisiae deletion strains, locus YML032C, strain rad52, hits give low values 1.03 | S. cerevisiae deletion strains, locus YML120C, strain ndi1, hits give low values 1.02 | S. cerevisiae deletion strains, locus YML124C, strain tub3, hits give low values 1.03 | S. cerevisiae deletion strains, locus YMR058W, strain fet3, hits give low values 1.02 | S. cerevisiae deletion strains, locus YMR078C, strain ctf18, hits give low values 1.03 | S. cerevisiae deletion strains, locus YMR125W, strain sto1, hits give low values 0.996 | S. cerevisiae deletion strains, locus YMR129W, hits give low values 1 | S. cerevisiae deletion strains, locus YMR205C, strain PFK2, hits give low values 1.01 | S. cerevisiae deletion strains, locus YMR223W, strain ubp8, hits give low values 1.02 | S. cerevisiae deletion strains, locus YMR231W, strain pep5, hits give low values 1.01 | S. cerevisiae deletion strains, locus YMR307W, strain GAS1, hits give low values 1.02 | S. cerevisiae deletion strains, locus YNL067W, strain RPL9B, hits give low values 1 | S. cerevisiae deletion strains, locus YNL071W, strain lat1, hits give low values 1.02 | S. cerevisiae deletion strains, locus YNL128W, strain TEP1, hits give low values 1.02 | S. cerevisiae deletion strains, locus YNL183C, strain NPR1, hits give low values 0.971 | S. cerevisiae deletion strains, locus YNL209W, strain ssb2, hits give low values 1.01 | S. cerevisiae deletion strains, locus YNL233W, strain BNI4, hits give low values 1 | S. cerevisiae deletion strains, locus YNL248C, strain rpa49, hits give low values 1.01 | S. cerevisiae deletion strains, locus YNL250W, strain rad50, hits give low values 1.02 | S. cerevisiae deletion strains, locus YNL271C, strain bni1, hits give low values 1.02 | S. cerevisiae deletion strains, locus YNL298W, strain CLA4, hits give low values 1.03 | S. cerevisiae deletion strains, locus YNL307C, strain MCK1, hits give low values 1.04 | S. cerevisiae deletion strains, locus YNL322C, strain KRE1 (second series), hits give low values 1.01 | S. cerevisiae deletion strains, locus YNR049C, strain mso1, hits give low values 1.01 | S. cerevisiae deletion strains, locus YNR052C, strain pop2, hits give low values 1.02 | S. cerevisiae deletion strains, locus YOL006C, strain TOP1, hits give low values 0.993 | S. cerevisiae deletion strains, locus YOL012C, strain htz1 1.14 | S. cerevisiae deletion strains, locus YOL147C, strain pex11, hits give low values 1.03 | S. cerevisiae deletion strains, locus YOR001W, strain rrp6, hits give low values 1.02 | S. cerevisiae deletion strains, locus YOR061W, strain CKA2, hits give low values 1.01 | S. cerevisiae deletion strains, locus YOR069W, strain VPS5, hits give low values 1 | S. cerevisiae deletion strains, locus YOR070C, strain gyp1, hits give low values 1.01 | S. cerevisiae deletion strains, locus YOR080W, strain dia2, hits give low values 1.01 | S. cerevisiae deletion strains, locus YOR083W, strain WHI5, hits give low values 1.02 | S. cerevisiae deletion strains, locus YOR106W, strain vam3, hits give low values 1.03 | S. cerevisiae deletion strains, locus YOR136W, strain idh2, hits give low values 1.02 | S. cerevisiae deletion strains, locus YOR144C, strain elg1, hits give low values 1.01 | S. cerevisiae deletion strains, locus YOR184W, strain ser1, hits give low values 1.03 | S. cerevisiae deletion strains, locus YOR231W, strain MKK1, hits give low values 0.995 | S. cerevisiae deletion strains, locus YOR265W, strain rbl2, hits give low values 1.01 | S. cerevisiae deletion strains, locus YOR270C, strain vph1, hits give low values 1.04 | S. cerevisiae deletion strains, locus YOR290C, strain snf2, hits give low values 1 | S. cerevisiae deletion strains, locus YOR316C, strain cot1, hits give low values 1.02 | S. cerevisiae deletion strains, locus YPL051W, strain arl3, hits give low values 1.02 | S. cerevisiae deletion strains, locus YPL055C, strain LGE1, hits give low values 1.01 | S. cerevisiae deletion strains, locus YPL078C, strain atp4, hits give low values 1.03 | S. cerevisiae deletion strains, locus YPL106C, strain sse1, hits give low values 1.01 | S. cerevisiae deletion strains, locus YPL240C, strain hsp82, hits give low values 1.01 | S. cerevisiae deletion strains, locus YPL256C, strain CLN2, hits give low values 1.03 | S. cerevisiae deletion strains, locus YPR119W, strain clb2, hits give low values 1.02 | S. cerevisiae deletion strains, locus YPR141C, strain kar3, hits give low values 1.02 | S. cerevisiae deletion strains, locus YPR163C, strain tif3, hits give low values 1.04 | S. cerevisiae deletion strains, locus YPR167C, strain met16, hits give low values 1.02 | S. cerevisiae deletion strains, strain wtn01, hits give low values 1.02 | S. cerevisiae strains, strain wild type, hits give low values 0.999
